Results reported in PubChem BioAssay AID588591 (National Center for Advancing Translational Sciences (NCATS), 2011).
“And” between values parts separate entries of the source, which are not always exact repeats. Equal values may be shown once. Screen size: about 390,000 compounds; about 4,700 (1.2%) were called active. About 4% were inconclusive and are not listed. Calls follow the shape of the dose curve; as a rule, active = well fitted inhibition curve with a large enough effect; inconclusive = small, poorly fitted or top-dose-only effect, or another doubt; inactive = no such curve, though single readings can be large or run the other way. The entries come from a sample that favours actives as a whole. Where a structure was tested more than once in an assay, its records may differ in their call.

Target: DNA polymerase eta (Homo sapiens) (UniProt Q9Y253)
Sequence (Q9Y253 whole entry, looked up): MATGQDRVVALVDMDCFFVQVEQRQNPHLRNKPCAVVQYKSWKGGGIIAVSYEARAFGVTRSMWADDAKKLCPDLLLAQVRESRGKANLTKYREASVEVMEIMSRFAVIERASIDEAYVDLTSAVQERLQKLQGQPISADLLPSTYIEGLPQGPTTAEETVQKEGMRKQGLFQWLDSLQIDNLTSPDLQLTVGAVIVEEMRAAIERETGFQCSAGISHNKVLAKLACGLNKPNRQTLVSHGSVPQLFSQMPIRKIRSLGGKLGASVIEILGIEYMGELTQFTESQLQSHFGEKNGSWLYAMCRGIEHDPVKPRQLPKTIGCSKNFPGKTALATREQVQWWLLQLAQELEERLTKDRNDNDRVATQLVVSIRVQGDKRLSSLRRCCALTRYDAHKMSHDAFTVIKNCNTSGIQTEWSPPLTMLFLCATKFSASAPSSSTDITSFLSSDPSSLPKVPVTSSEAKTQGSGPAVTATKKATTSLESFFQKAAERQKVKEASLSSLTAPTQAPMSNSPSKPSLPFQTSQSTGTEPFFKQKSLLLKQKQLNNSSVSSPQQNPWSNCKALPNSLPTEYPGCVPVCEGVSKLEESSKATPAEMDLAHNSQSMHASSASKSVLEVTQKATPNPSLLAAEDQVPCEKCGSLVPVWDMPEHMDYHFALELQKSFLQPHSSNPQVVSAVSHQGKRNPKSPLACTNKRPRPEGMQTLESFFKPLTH
Assay: qHTS for Inhibitors of Polymerase Eta
Details: recombinant Pol eta, fluorescent DNA replication assay; series mostly up to 114 µM
Outline: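 Pol eta (10 nM) was preincubated with compounds for 15 min at room temperature, after which fluorescent replication substrate (50 nM final) was added to start the reaction. Fluorescence was read kinetically at 0 and 10 min.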
Potency is read from the fitted curve at half-maximal effect.

Potency, active:
CSC1=N/C(=C\C=C\c2cccs2)C(=O)S1 17.8 µM
O=c1[nH]n(-c2ccc([N+](=O)[O-])cc2)c(=O)c2ccccc12 39.8 µM
C#CCOCCOCCOCCNc1nc(N2CCN(C(=O)CCCCCCCCCCNC(=O)[C@H](CCCCN)n3cc(C)nn3)CC2)nc(N2CCN(C(=O)CCCCCCCCCCNC(=O)[C@H](CO)n3cc(CCCSC)nn3)CC2)n1 89.1 µM
COc1cc(NC(=O)COC(=O)c2ccc([N+](=O)[O-])s2)cc(OC)c1OC 50.1 µM
O=C(CCc1nc2sc3c(c2c(=O)[nH]1)CCCC3)NCC(=O)Nc1ccccc1Br 8.91 µM
Cc1cc(/C=C2\SC(=O)N(C)C2=O)c(C)n1-c1cccc(C(=O)O)c1 22.4 µM
Cc1ccc(-c2nn(-c3ccccc3)cc2/C=C2\SC(=S)N(CCCCCC(=O)O)C2=O)o1 44.7 µM
Cc1ccc(N(Cc2cc(=O)[nH]c3ccccc23)C(=O)CCl)cc1 56.2 µM
Cc1cc(C(=O)OCC(=O)NCc2ccco2)c(C)n1-c1ccccc1 14.1 µM
O=C1/C(=C\c2cccnc2)CN(Cc2ccccc2)C/C1=C\c1cccnc1 50.1 µM
COC(=O)c1ccc(COc2ccc(/C=C/C(=O)c3ccc(OC)c(CSCC(=O)O)c3)cc2OC)cc1 20 µM
O=C(CCS(=O)(=O)c1ccc(Br)cc1)NCCc1ccc(Cl)cc1 20 µM
O=C(O)c1cc(S(=O)(=O)Nc2ccc3cn[nH]c3c2)ccc1Br 50.1 µM
O=c1[nH]n2c(=O)c3c([nH]c2c1N=Nc1ccccc1)CCC3 31.6 µM
CCN(c1ccc(Cl)cc1)S(=O)(=O)c1nnc(NC(=O)c2ccco2)s1 39.8 µM
Cc1ccc(C(=O)O)cc1-c1ccc(/C=C2\SC(=O)N(CC(=O)Nc3ccc4c(c3)OCO4)C2=O)o1 4.47 µM
O=C(O)c1ccc(NN=CC2=C(N3CCOCC3)/C(=C/c3ccccc3)CC2)cc1 39.8 µM
CCc1ccc2nc3sc(C(=O)Nc4nnc(CC)s4)c(N)c3cc2c1 50.1 µM
COc1ccc(Cc2nnc(NC(=O)Cc3cccs3)s2)cc1 1 µM

Potency, inactive and 11.2 µM (active):
N#C/C(=C\c1ccc(O)c(O)c1)C(=O)NCc1ccccc1

Potency, inactive:
CN1CCN(C(=O)c2cnn(-c3ccccc3)c2NC(=O)c2ccc([N+](=O)[O-])cc2)CC1
Cc1ccc(Cn2cc(CCC(=O)NCc3ccc(OC(C)C)cc3)c3ccccc32)cc1
CCOc1ccc(CNC(=O)CCc2c(C)nn(-c3ccc(N4CCCCC4)nn3)c2C)cc1
COc1cc(NS(=O)(=O)c2ccc(NC(=S)NC(=O)c3ccccc3)cc2)nc(OC)n1
O=C(CCS(=O)(=O)c1ccc2c(c1)NC(=O)CO2)Nc1cccc(C(F)(F)F)c1
CC(c1nnc(SCC(=O)Nc2sccc2C#N)n1-c1ccc(Cl)cc1)N(C)C (stereo not given)
Cc1ccc(CNC(=O)CCc2c(C)nc3nc(CNC(=O)OC(C)(C)C)nn3c2C)cc1
CC(=O)c1ccc(NC(=O)CSc2nnc(NC(=O)Nc3ccccc3)s2)cc1
COc1ccc(S(=O)(=O)N2CCN(CC(=O)N3CCOCC3)CC2)cc1OC
Cc1cccc2c1-c1sc(C(=O)Nc3ccc(F)cc3F)cc1CO2
COc1cccc2c1cc1c(=O)n(CC(=O)N3CCN(c4ccccc4)CC3)nc(C)n12
COc1cccc(Cn2c(CNS(=O)(=O)c3ccc(Cl)s3)nc3cccnc32)c1
CN=C1S/C(=C\c2c(OC)cc(OC)cc2OC)C(=O)N1C
Cc1nc2ccn(Cc3cccnc3)c(=O)c2cc1C(=O)N1CCN(c2ccccc2F)CC1
Cc1c(Cl)cnc(NC(=O)COC(=O)c2ccc(S(=O)(=O)NCc3ccco3)cc2)c1Cl
CC(=O)c1ccc(S(=O)(=O)N2CCC(Oc3ccc(-n4cnnn4)cc3)CC2)cc1
CN(C(=O)CSc1nnc(NC(=O)Nc2ccccc2)s1)c1ccccc1
CCOC(=O)c1c(N)n(-c2cccc(C)c2C)c2nc3ccccc3nc12
CCOC(=O)c1ccc(CSc2nnc3cc(C)c4ccccc4n23)cc1
O=C(NCc1ccc(F)cc1)c1ccc2nc(N3CCCCC3)sc2c1
O=C(CN1CCCCCC1)Nc1ccc(Br)cc1[N+](=O)[O-]
Cc1ccc(C)c(Cn2c(=O)n(CCC(=O)NCc3ccc4c(c3)OCO4)c(=O)c3sccc32)c1
Cc1nnc(SC(C)C(=O)Nc2ccc(S(=O)(=O)NC3CCCCC3)cc2)s1 (stereo not given)
CCOc1ccc(C(=O)N2CCN(CCc3ccccn3)CC2)cc1
Cc1ccc(OCC(=O)OCc2cc(=O)n3nc(C4CC4)sc3n2)cc1
COc1ccc(C)cc1N(C)C(=O)c1c(C)oc2ncnc(N3CCOCC3)c12
CCOc1cc(-c2nnc(SCC(=O)NC3CCCCC3)nc2-c2ccc(OC)c(OCC)c2)ccc1OC
CCC(=O)N1CCc2cc(S(=O)(=O)NCCC(=O)Nc3cccc(C)c3C)ccc21
Cc1ccc(N2CC(c3nnc(Cc4ccccc4Cl)o3)CC2=O)cc1 (stereo not given)
CC(C)S(=O)(=O)c1oc(-c2ccc(F)cc2)nc1S(=O)(=O)c1ccc(F)cc1
O=C(c1ccc(NS(=O)(=O)c2ccc3[nH]c(=O)[nH]c3c2)cc1)N1CCCCC1
Cc1cccc(N2CCN(c3ccc(C(=O)O)cc3NC(=O)c3ccccc3F)CC2C)c1 (stereo not given)
CCc1nnc2c3ccccc3nc(N3CCN(c4ccc(C)cc4C)CC3)n12
CCCS(=O)(=O)c1c(Nc2ccccc2C)sc(C(=O)c2ccccc2)c1N
COc1cc2c(=O)c(S(=O)(=O)c3ccc(C(C)C)cc3)cn(Cc3ccccc3C)c2cc1OC
COc1cc(C(=O)N2CCN(C(=O)COc3cccc(C)c3)CC2)cc(OC)c1OC
CCC(=O)N1CCc2cc(S(=O)(=O)NC(Cc3ccccc3)C(=O)NCc3ccc(C)cc3)ccc21 (stereo not given)
CCC(CC)C(=O)Nc1ccc(S(=O)(=O)Nc2nccs2)cc1
O=C(c1cnn(-c2ccc(F)cc2)c1-n1cccc1)N1CCN(c2ccc(F)cc2)CC1
CC(N)=NCc1cccc(CN)c1
O=C(CC1N=C2c3ccccc3N=C(SCc3cccc(Cl)c3)N2C1=O)NCc1ccc2c(c1)OCO2 (stereo not given)
Cc1cc(C)n2nc(SCC(=O)NC(=O)NCc3ccco3)nc2n1
N#Cc1ccc(C2=CC(=O)C[C@H](c3ccc(Cl)cc3)C2)cc1
Cc1ccc2c(=O)c(C(=O)c3ccc(Cl)cc3)cn(CC(=O)NC3CCCCC3)c2n1
O=C1CC(c2nnc(Cc3ccc(Cl)cc3)o2)CN1c1ccccc1 (stereo not given)
CCN1CCN(c2cc(C)c3cc(NC(=O)c4cc(Cl)ccc4OC)ccc3n2)CC1
CC(=O)c1c(C)[nH]c(C(=O)COc2ccc3c(C)cc(=O)oc3c2)c1C
Cc1ccc(C)c(CNC(=O)c2cc3ccccn3n2)c1
COC(=O)c1ccc(NC(=O)CSc2n[nH]c(-c3ccccc3)n2)cc1
CCCCOc1ccc(C(=O)Nc2cccc(-c3nc4ccccc4o3)c2C)cc1
CCc1ccc(S(=O)(=O)c2nnn3c2nc(NCc2ccccc2OC)c2cc(Cl)ccc23)cc1
Cc1cc(C)c2nc(SCC(=O)N(C)C3CCS(=O)(=O)C3)cc(C)c2c1 (stereo not given)
Cc1cccc(C(C)C)c1NC(=O)C(NS(=O)(=O)c1cccc2nsnc12)c1ccccc1 (stereo not given)
O=C(NCCc1ccc(Cl)cc1)c1ccc2c(c1)N(Cc1ccc(F)cc1)C(=O)CS2
CCOc1ccc(C(=O)Nc2ccc3nc4c(c(Nc5ccccc5OC)c3c2)CCCC4)cc1
COc1cc(CN2CC(C)CC(C)C2)cc([N+](=O)[O-])c1O (stereo not given)
Oc1ccc(-c2nc3ccc(Cl)cn3c2Nc2ccc3c(c2)OCO3)cc1
O=C(Nc1cc(C(F)(F)F)ccc1Cl)c1cc2nc(-c3ccc4c(c3)OCO4)cc(C(F)(F)F)n2n1
CC(NC(=O)c1cc2c(=O)n3ccccc3nc2n(C(C)C)c1=N)c1ccccc1 (stereo not given)
CCNC(=O)CC1C(=O)N(c2ccc(F)cc2)C(=O)N1Cc1ccc(C)cc1 (stereo not given)
O=C(c1ccco1)N1CCN(C(=O)c2ccc(COc3ccc(F)cc3)o2)CC1
CCOc1ccc(N(Cc2ccccc2)C(=O)c2nc(S(C)(=O)=O)ncc2Cl)cc1
CCN(CC)S(=O)(=O)c1ccc(C(=O)N=c2sc3cccc(OC)c3n2C)cc1
Cc1oc2c(c1C(=O)Nc1ccc(F)c(F)c1)C1=NCCN1C=N2
Cc1ccc2onc(CC(=O)N3CCN(c4ccc(Cl)cc4)CC3)c2c1
CCOc1ccc(NC(=O)CCC(=O)N2CC(C)Oc3ccc(C)cc32)cc1 (stereo not given)
CC(C)NC(=O)/C(C#N)=C\c1ccc(N(C)C)c(Br)c1
O=C(Nc1ccc2cn[nH]c2c1)c1ccc(S(=O)(=O)N2CCOCC2)cc1
Cc1cccc(OCCSc2nc3ccccc3n2CC(=O)N2CCCCC2)c1C
COc1ccc2oc(C(=O)NCC(Cc3ccccc3)N(C)C)c(C)c2c1 (stereo not given)
COc1ccc(Nc2ncc3c(n2)CCN(C(=O)OC(C)(C)C)C3)cc1
Cc1ccc(-c2cc(-c3coc4ccccc4c3=O)c3c(n2)-c2cc(Cl)ccc2OC3)cc1
Cc1ccc(CNC(=O)CCc2c(C)nc3c(c(C)nn3-c3ccccc3)c2C)cc1
COc1ccc(S(=O)(=O)NCc2cccn2Cc2cccc(C)c2)cc1Cl
COc1ccc(NC(=O)CSC2=Nc3ccccc3C3=NC(CC(=O)NCc4ccccc4OC)C(=O)N23)cc1Cl (stereo not given)
